Consider 19 sequences from the OligoGym collection.
Note: reference of the scale not given here.

The target of one experiment is DOCK1. The experiment in a line: pooled miR-30 sensor sort-seq; sequence = guide strand. The note with it: shRNA.
For TAACAGTCTCAAACCAGCGTGG, the sensor-assay potency score (higher = more potent) is -0.364.

As for TTTCGTAACGTGTAACCTCGGT, the sensor-assay potency score (higher = more potent) was 0.0583.

With TAACACTTTGTACTGTTCGTCT, the sensor-assay potency score (higher = more potent) was -0.198.

Regarding TTATACATCATCACTACACAGC, the sensor-assay potency score (higher = more potent) was -0.419.

TTTCGTTCTCATACTGCTCGGC yielded a sensor-assay potency score (higher = more potent) of 0.184.

Take TTCGACTTCATGATCCAGCTTG: the sensor-assay potency score (higher = more potent) came out at 0.58.

In turn, TATCATTTCGAACATCACCAGG displayed a sensor-assay potency score (higher = more potent) of -1.26.

Another experiment addresses DOK4. The experiment is described as above. The following applies: shRNA.
In the case of TTTAGCAGGATGAATCTGTTGA, the sensor-assay potency score (higher = more potent) was found to be 0.432.

For TTGAGGAGGTCTGTTTCCGAGC, the sensor-assay potency score (higher = more potent) was -1.09.

In turn, TCTGAGTCGCAGGTGAAGGTAC came in with a sensor-assay potency score (higher = more potent) of -0.935.

TAGCAGGATGAATCTGTTGAGG: the sensor-assay potency score (higher = more potent) was -1.03.

ATAGTGTCTTGTACCACTCCTC registered a sensor-assay potency score (higher = more potent) of -0.442.

Turning to TTCCCCAGCATCACACATCCGG, the sensor-assay potency score (higher = more potent) was -0.865.

TAGCTCTGAGTCGCAGGTGAAG returned a sensor-assay potency score (higher = more potent) of -1.6.

On to TTCTTCTCCATTTCCAGCAGGA, for which the sensor-assay potency score (higher = more potent) was 0.267.

In turn, TAGTGTCTTGTACCACTCCTCT yielded a sensor-assay potency score (higher = more potent) of -0.903.

TTGCTGATCTCAGTCACCTTGG came in with a sensor-assay potency score (higher = more potent) of -0.109.

As to TTCTCCCAGACTGATGTCGTTG, the sensor-assay potency score (higher = more potent) is -1.27.

Turning to TCTAGCTCTGAGTCGCAGGTGA, the sensor-assay potency score (higher = more potent) is -0.0163.
